ADAM10 inh: inhibits human ADAM10. O14672. recombinant ADAM10, EDANS/DABCYL FRET peptide cleavage, 3 h. inhibition, % at 7 µM. 0.62% of 370,000 active;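 active = inhibition above a per-campaign cutoff equal to the mean of compounds falling between control-based bounds plus 3 SD, cut at about 20% in these data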
A3G deaminase: inhibitors of human APOBEC3G DNA deaminase | Q9HC16 | recombinant A3G, ssDNA deamination FAM/TAMRA fluorescence | inhibition, % at 20 µM | 0.28% of 330,000 active | AID 493012;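 active = inhibition of at least 40% at 20 µM, with no more than 30% in the related APOBEC3A deaminase screen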
NRP1-CendR mod: alters CendR peptide binding to human NRP-1 | FAM-RPARPAR peptide binding to NRP-1, fluorescence polarization | inhibition, % at 25 µM | 0.85% of 360,000 active;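 active = inhibition or corrected inhibition above about 18%, plus a signal ratio from 0.5 to 1.5, limit read from the data, passing the limit was not always enough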
Target sequence (O14786 whole entry, looked up): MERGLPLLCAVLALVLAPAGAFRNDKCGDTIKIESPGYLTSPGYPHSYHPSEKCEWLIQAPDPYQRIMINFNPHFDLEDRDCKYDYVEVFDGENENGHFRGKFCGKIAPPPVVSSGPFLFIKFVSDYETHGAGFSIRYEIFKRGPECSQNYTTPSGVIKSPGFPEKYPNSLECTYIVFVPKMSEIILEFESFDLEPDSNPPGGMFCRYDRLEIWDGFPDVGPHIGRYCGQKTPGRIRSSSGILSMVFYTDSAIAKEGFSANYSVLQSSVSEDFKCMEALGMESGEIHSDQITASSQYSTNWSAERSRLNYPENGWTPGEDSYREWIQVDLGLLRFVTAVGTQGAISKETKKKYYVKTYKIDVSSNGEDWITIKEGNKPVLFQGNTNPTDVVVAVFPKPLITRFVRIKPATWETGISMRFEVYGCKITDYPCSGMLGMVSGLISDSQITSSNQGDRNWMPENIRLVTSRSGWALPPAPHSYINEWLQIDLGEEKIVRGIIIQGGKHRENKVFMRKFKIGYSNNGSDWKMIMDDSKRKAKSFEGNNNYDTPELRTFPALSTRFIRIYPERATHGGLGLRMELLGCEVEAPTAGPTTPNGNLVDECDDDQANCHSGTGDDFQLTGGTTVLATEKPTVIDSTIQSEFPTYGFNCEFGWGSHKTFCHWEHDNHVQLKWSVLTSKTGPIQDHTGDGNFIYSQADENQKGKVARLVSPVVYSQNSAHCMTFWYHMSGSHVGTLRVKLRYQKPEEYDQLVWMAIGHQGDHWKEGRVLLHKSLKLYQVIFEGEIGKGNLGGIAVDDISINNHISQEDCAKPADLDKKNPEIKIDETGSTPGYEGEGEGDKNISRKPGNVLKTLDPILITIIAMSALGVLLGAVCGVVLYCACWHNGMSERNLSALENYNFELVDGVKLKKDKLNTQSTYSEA
ADAM17 inh: inhibitors of human ADAM17 | 0.83% of 370,000 active | recombinant ADAM17, EDANS/DABCYL FRET peptide cleavage | inhibition, % at 6.95 µM | AID 720648;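 active = inhibition above the mean of compounds lying between control limits plus 3 SD, set per campaign, cut at about 8.5% in these data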
A3A deaminase: blocks human APOBEC3A ssDNA deamination | AID 493011 | inhibition, % at 20 µM | 0.41% of 330,000 active | P31941 | recombinant A3A, FAM/TAMRA ssDNA deamination fluorescence;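 active = at least 40% inhibition at 20 µM here, with at most 30% in a related deaminase screen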
Large screens that a line does not name were inactive. Hits are enriched below; roughly 2.4% of the tested compounds scored in any of these assays.

Cc1cc(C(=O)N2CCCC(N3CCN(c4cccc(Cl)c4)CC3)C2)nn1C (stereo not given)	NRP1-CendR mod 30
CN1c2ccccc2C(C)(C)C12CC(c1ccc(S(=O)(=O)N3CCCCC3)cc1)=NO2 (stereo not given)	NRP1-CendR mod 19.3
Cc1ccc(NC(=S)NC(CO)C(O)c2ccc([N+](=O)[O-])cc2)cc1 (stereo not given)	none
O=C(CCc1ccc(Oc2cc([N+](=O)[O-])cc([N+](=O)[O-])c2)cc1)N1CCCCCC1	NRP1-CendR mod 26.0
COc1ccc(S(=O)(=O)N2CCOC2CNC(=O)C(=O)NCc2ccc3c(c2)OCO3)cc1 (stereo not given)	NRP1-CendR mod 23.4
O=C(NCc1ccccc1)OCCN1C(=O)CCC12CCCCC2	none (no result: A3G deaminase, NRP1-CendR mod, A3A deaminase)
Cc1cccc(COCC(Cc2ccccc2)N2CCN(C(=O)c3ccc(Cl)c(Cl)c3)CCC2=O)c1 (stereo not given)	ADAM10 inh 28
COc1cc(OC)nc(NC(=O)COC(=O)c2cccc(Cl)c2)n1	NRP1-CendR mod 32.2
O=C(O)CC12CC3CC(C1)CC(n1ncc(NCC4CCCO4)c(Cl)c1=O)(C3)C2 (stereo not given)	NRP1-CendR mod 25
O=C1/C(=C/c2ccncc2)SC(=S)N1Cc1ccccc1	none
COC(=O)c1cc(C(=O)OC)n(Cc2ccc(Br)cc2)n1	NRP1-CendR mod 31.7
CN1CCCC(OC(=O)c2cccc(Cl)c2)C1 (stereo not given)	NRP1-CendR mod 30
O=C(NC1CCCCN(Cc2ccc(Cl)cc2)C1=O)c1ccc2ccccc2c1 (stereo not given)	none (no result: A3G deaminase, NRP1-CendR mod, A3A deaminase)
O=C(NCCCN1CCCCCC1)C1CC(=O)N(CCc2ccccc2)C1 (stereo not given)	NRP1-CendR mod 23
COc1ccccc1-c1noc(Cn2cc(S(=O)(=O)N3CCCC3)ccc2=O)n1	NRP1-CendR mod 18.5
CCOc1ccc2nc3cc(N=Nc4ccc(N)nc4N)ccc3c(N)c2c1	NRP1-CendR mod 50.1 (no result: ADAM10 inh, A3G deaminase, ADAM17 inh, A3A deaminase)
CN(C)CCNCCCNc1c2ccccc2nc2cccc([N+](=O)[O-])c12	NRP1-CendR mod 31 (no result: A3G deaminase, A3A deaminase)
CCCCN1CCN(C(=O)c2ccc(CNC(=O)c3cccc(Br)c3)cc2)CC1	none (no result: A3G deaminase, NRP1-CendR mod, A3A deaminase)
CN1OC[C@@H]2CN(CC3CCCCC3)[C@H](c3ccc(-c4ccc(C#N)cc4)cc3)C[C@@H]21	none (no result: A3G deaminase, NRP1-CendR mod, A3A deaminase)
COc1nc(C)cc(C)c1S(=O)(=O)c1ccccc1C	none
NC(=O)c1ncn([C@@H]2O[C@H](C(=O)N[C@H](Cc3c[nH]c4ccccc34)C(=O)N3CCN(CC(=O)N4CCCC4)CC3)[C@@H](O)[C@H]2O)n1	none (no result: A3G deaminase, NRP1-CendR mod, A3A deaminase)
CC(C)c1c(C(=O)N/N=C/c2c[nH]c3ccccc23)nnn1-c1nonc1N	none
COc1ccccc1NC(=O)c1ccccc1Oc1ccccc1	NRP1-CendR mod 26.5
Cc1ccccc1S(=O)(=O)Nc1nc2ccccc2nc1NCCO	NRP1-CendR mod 31
COc1ccc(S(=O)(=O)/N=C2/NC(=O)/C(=C\c3ccco3)S2)cc1	none
O=c1[nH]c2ccc([N+](=O)[O-])cc2nc1/C=C(\O)c1ccccc1	NRP1-CendR mod 84
COc1ccc(NC(=O)CSc2nccn2-c2ccccc2)c(OC)c1	NRP1-CendR mod 26
Cc1c(Cl)cccc1NC(=S)NCCC(C)C	none
O=C1CCC[C@@H]2Cc3nc4cc5c(cc4cc3[C@@H]3CCN1[C@H]23)OCO5	NRP1-CendR mod 24.0 (no result: A3G deaminase, A3A deaminase)
CC(=O)Nc1ccc(NC(=O)c2cc(-c3cc(C)cc(C)c3O)n[nH]2)cc1	none
CN(C)[C@H]1CCN(c2cccc3c2S(=O)(=O)N2CC[C@@H](C2)O3)C1	none (no result: A3G deaminase, NRP1-CendR mod, A3A deaminase)
CN(C)c1cc(N/N=C\c2ccccc2)nc(N(C)C)n1	NRP1-CendR mod 35.4
CC(=O)c1cccc(-c2ccc3c(c2)C(C)(Cc2ccccc2C#N)C(=O)N3)c1 (stereo not given)	none (no result: A3G deaminase, A3A deaminase)
CCCCOCCCNC(=O)C[C@@H]1C(=O)N(CCc2ccc(Cl)cc2)C2=CCCC[C@]21C(=O)OCC	none (no result: A3G deaminase, NRP1-CendR mod, A3A deaminase)
CCc1ccc(NS(=O)(=O)c2c(C(=O)N3CCCCCC3)c(C)n(C)c2C)cc1	NRP1-CendR mod 28
O=C(CC1SC2=NCCN2C1=O)Nc1ccc(Cl)cc1 (stereo not given)	NRP1-CendR mod 27
COC(=O)c1cccc(-n2sc3ccccc3c2=O)c1	A3G deaminase 78
Cc1ccc(-n2c(C)cc(/C=N/NC(=O)CC3(C)OCCO3)c2C)c(C)c1	none
COC(=O)[C@]12CCCCC=C1N(Cc1ccc(OC)cc1)C(=O)[C@@H]2CC(=O)NCCCCc1ccccc1	none (no result: A3G deaminase, NRP1-CendR mod, A3A deaminase)
COc1ccccc1N1CCN(C(=O)COc2cccc3ccccc23)CC1	NRP1-CendR mod 31
CN1OC[C@@H]2CN[C@H](c3ccc(N4CCCCC4)cc3)C[C@@H]21	none (no result: A3G deaminase, NRP1-CendR mod, A3A deaminase)
CCN(CC)C(=O)CSc1nnc(-c2ccccn2)n1C	none (no result: A3G deaminase, NRP1-CendR mod, A3A deaminase)
COc1ccccc1N1CCN(C(=O)C2c3ccccc3Oc3ccccc32)CC1	NRP1-CendR mod 25
Cn1c(-c2sc3cc(C(F)(F)F)cnc3c2-c2ccccn2)n[nH]c1=S	NRP1-CendR mod 25
CN(C)c1ccc(C(=O)OCc2cc(=O)n3ccsc3n2)cc1	NRP1-CendR mod 23.2
COC(=O)c1cc(-c2ccccc2)n(CCN)c1C	none
N/C(=N\OC(=O)c1ccc(Cl)cc1Cl)c1ccc(Cl)cc1	NRP1-CendR mod 30.5
c1ccc(SCc2cn(C[C@H]3CC[C@@H]([C@@H]4CC[C@H](Cn5cc(CSc6ccccc6)nn5)O4)O3)nn2)cc1	NRP1-CendR mod 23.5
CC1(CC(=O)N/N=C/c2ccc(-c3ccc(C(=O)O)cc3)o2)OCCO1	none
CCCCCCC[C@H](N)[C@H](O)C(=O)N(C)[C@@H](CCS(C)=O)C(=O)N[C@@H](Cc1ccc(O)cc1)C(=O)O (stereo not given in full)	none (no result: A3G deaminase, NRP1-CendR mod, A3A deaminase)
COC(=O)[C@H]1CN(C(=O)c2ccccc2)C(=O)N1	NRP1-CendR mod 24.9
COC(=O)CCc1c(C)[nH]c(C(=O)OCc2ccccc2)c1C	NRP1-CendR mod 19.5
CCCCOCC1CN(CCCC)S(=O)(=O)c2c(cccc2N2CCCCC2)O1 (stereo not given)	none (no result: A3G deaminase, NRP1-CendR mod, A3A deaminase)
CCN(CC)S(=O)(=O)c1ccc(/C=C/C(=O)O)cc1	NRP1-CendR mod 32.6
CCCCNC(=O)C[C@@H]1C(=O)N(CCc2ccc(Cl)cc2)/C2=C/CCCCC[C@@]21C(=O)OCC	none (no result: A3G deaminase, NRP1-CendR mod, A3A deaminase)
S=C(Nc1ccc(Cl)cc1Cl)Nc1ccccc1Oc1ccccc1	none (no result: ADAM10 inh, ADAM17 inh)
Cc1noc(C)c1NC(=O)Nc1ccc2c(c1)C(=O)N([C@@H](C)CO)C[C@@H](C)[C@H](CN(C)S(=O)(=O)c1ccc(F)cc1)OCCCC[C@H](C)O2	none (no result: A3G deaminase, NRP1-CendR mod, A3A deaminase)
COC(CNC(=O)[C@H](Cc1ccccc1)NC1(C(=O)NC2CCCCC2)CCCC1)OC	none (no result: A3G deaminase, NRP1-CendR mod, A3A deaminase)
CC(=O)NS(=O)(=O)c1ccc(N=NN2CCOCC2)cc1	NRP1-CendR mod 27
Cc1[nH]c2ccccc2c1/C=N/Nc1nc(Nc2ccc(F)cc2)nc(N2CCOCC2)n1	none
COC(=O)C1=C(C)N(Cc2ccccc2C(F)(F)F)C(=NCc2ccccc2C(F)(F)F)NC1c1ccc(C(F)(F)F)cc1 (stereo not given)	none (no result: A3G deaminase, NRP1-CendR mod, A3A deaminase)
CCN1CCN(CC(=O)Nc2cccc(C)c2C)C(=O)C1=O	NRP1-CendR mod 21
Cn1c(=O)c2[nH]c(SCCN3CCCCC3)nc2n(C)c1=S	NRP1-CendR mod 20.5 (no result: A3G deaminase, A3A deaminase)

Assay outcomes (PubChem BioAssay)
